The values below come from ChEMBL document CHEMBL1961873, “Compounds: GSK PKIS; Assays: Nanosyn kinase panel” (2012).

Assay [1] addresses T1, Mitogen-activated protein kinase 12 (Homo sapiens) (UniProt P53778).
T1 sequence (whole entry): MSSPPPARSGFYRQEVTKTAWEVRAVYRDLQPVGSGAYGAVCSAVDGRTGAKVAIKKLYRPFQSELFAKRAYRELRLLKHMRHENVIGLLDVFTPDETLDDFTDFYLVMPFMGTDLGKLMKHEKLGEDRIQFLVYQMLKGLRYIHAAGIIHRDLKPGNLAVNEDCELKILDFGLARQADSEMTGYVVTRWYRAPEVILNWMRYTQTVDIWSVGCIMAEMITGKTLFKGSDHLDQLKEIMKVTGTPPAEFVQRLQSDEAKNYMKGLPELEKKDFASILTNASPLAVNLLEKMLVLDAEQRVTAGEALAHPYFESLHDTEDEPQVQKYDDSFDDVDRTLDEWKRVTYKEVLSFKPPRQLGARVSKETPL
Conditions: at 1 µM.

The target in assay [2] is SRSF protein kinase 1 (Homo sapiens) (UniProt Q96SB4). Conditions: at 0.1 µM.
Sequence of SRSF protein kinase 1 (Homo sapiens) (Q96SB4 whole entry): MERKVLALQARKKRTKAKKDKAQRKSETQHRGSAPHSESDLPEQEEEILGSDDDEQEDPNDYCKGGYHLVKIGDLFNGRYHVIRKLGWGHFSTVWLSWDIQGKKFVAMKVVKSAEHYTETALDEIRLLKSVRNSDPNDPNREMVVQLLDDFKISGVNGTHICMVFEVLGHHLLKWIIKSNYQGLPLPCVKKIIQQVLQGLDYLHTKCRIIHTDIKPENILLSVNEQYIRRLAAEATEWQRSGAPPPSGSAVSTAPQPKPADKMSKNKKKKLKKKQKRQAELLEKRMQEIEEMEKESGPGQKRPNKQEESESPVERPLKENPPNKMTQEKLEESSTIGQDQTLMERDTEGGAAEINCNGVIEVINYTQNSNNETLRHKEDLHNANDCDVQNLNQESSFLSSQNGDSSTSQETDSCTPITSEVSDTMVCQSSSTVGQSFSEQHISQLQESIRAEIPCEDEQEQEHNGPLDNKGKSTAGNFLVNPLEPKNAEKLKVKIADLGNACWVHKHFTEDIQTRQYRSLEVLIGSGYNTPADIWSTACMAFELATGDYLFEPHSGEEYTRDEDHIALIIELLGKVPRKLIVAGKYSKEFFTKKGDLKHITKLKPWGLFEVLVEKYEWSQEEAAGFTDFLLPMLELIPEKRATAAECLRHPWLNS
For assay [3] the target is unchanged. Conditions: at 1 µM.
The target of assay [4] is Phosphatidylinositol 4,5-bisphosphate 3-kinase catalytic subunit alpha isoform (Homo sapiens) (UniProt P42336). The following applies: at 0.1 µM.
Sequence of Phosphatidylinositol 4,5-bisphosphate 3-kinase catalytic subunit alpha isoform (Homo sapiens) (P42336 whole entry, canonical isoform): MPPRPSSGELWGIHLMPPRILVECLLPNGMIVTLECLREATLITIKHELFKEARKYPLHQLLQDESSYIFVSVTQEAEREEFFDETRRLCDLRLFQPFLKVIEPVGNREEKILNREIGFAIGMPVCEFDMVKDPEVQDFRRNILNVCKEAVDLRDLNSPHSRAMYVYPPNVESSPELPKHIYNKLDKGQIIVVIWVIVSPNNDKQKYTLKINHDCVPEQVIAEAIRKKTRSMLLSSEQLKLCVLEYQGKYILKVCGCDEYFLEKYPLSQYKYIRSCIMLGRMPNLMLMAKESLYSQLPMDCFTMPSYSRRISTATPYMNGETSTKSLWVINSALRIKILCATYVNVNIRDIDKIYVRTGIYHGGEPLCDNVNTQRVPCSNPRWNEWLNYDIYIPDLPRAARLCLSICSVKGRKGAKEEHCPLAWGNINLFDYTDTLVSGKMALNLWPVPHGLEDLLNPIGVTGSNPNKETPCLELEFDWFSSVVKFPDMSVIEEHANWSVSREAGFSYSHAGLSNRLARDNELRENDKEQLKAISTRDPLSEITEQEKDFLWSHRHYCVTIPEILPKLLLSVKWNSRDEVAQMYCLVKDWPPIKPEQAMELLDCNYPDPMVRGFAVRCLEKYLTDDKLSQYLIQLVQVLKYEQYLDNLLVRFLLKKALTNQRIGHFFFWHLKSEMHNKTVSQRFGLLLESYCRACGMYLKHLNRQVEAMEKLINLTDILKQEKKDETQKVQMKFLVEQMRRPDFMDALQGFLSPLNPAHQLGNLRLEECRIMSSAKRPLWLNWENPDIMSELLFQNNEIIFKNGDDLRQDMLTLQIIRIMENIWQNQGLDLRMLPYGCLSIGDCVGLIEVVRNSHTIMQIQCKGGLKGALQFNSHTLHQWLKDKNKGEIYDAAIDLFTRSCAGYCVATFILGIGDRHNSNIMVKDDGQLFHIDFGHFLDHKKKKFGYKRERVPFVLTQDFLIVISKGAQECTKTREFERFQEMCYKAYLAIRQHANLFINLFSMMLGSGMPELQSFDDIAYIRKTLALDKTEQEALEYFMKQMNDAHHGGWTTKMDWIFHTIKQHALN
Assay [5] shares this target. Conditions: at 1 µM.
For assay [6], the target named is T2, Phosphatidylinositol 4,5-bisphosphate 3-kinase catalytic subunit delta isoform (Homo sapiens) (UniProt O00329).
T2 sequence (whole entry): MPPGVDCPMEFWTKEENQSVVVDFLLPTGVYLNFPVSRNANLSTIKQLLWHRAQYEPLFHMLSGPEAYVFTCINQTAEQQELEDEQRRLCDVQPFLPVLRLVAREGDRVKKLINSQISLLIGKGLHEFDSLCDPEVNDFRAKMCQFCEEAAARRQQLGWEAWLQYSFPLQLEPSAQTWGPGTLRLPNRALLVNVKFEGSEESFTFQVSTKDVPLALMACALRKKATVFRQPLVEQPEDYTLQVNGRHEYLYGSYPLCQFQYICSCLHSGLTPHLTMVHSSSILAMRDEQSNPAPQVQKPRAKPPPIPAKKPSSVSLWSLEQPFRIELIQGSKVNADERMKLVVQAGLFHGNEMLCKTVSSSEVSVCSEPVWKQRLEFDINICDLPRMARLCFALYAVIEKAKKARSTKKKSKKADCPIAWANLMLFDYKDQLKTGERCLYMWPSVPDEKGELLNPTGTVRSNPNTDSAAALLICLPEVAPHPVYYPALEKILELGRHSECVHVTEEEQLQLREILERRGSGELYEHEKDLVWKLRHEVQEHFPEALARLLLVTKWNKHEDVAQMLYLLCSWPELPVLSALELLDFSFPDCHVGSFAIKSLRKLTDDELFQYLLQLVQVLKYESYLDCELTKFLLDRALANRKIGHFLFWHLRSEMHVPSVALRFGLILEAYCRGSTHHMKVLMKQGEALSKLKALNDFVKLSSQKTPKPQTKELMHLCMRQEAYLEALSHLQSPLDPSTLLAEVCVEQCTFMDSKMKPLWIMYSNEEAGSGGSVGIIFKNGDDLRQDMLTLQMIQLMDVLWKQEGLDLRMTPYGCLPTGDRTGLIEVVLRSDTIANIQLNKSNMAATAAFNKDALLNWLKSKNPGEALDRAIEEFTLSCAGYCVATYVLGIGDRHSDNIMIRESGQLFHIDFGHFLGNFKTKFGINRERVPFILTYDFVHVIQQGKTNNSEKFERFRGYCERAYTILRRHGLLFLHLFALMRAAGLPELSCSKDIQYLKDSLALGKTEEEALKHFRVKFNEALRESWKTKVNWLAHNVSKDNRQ
The following applies: at 0.1 µM.

In assay [7] the target is T2, Phosphatidylinositol 4,5-bisphosphate 3-kinase catalytic subunit delta isoform (Homo sapiens). The following applies: at 1 µM.
Assay [8] addresses Phosphatidylinositol 4-kinase beta (Homo sapiens) (UniProt Q9UBF8). Conditions: at 0.1 µM.
Assay [9] has the same target. The following applies: at 1 µM.
Assay [10] deals with Sphingosine kinase 1 (Homo sapiens) (UniProt Q9NYA1). The following applies: at 0.1 µM.
Sequence of Sphingosine kinase 1 (Homo sapiens) (Q9NYA1 whole entry): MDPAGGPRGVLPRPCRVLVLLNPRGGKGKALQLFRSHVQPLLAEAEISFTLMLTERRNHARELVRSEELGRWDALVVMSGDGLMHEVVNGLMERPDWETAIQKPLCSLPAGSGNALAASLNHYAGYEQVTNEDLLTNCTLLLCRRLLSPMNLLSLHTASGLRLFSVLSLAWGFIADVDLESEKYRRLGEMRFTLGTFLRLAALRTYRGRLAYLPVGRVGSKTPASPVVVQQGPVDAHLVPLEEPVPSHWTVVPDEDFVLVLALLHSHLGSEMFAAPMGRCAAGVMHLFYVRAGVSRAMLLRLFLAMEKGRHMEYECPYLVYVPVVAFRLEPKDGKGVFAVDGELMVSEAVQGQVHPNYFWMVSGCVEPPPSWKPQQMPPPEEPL
For assay [11] the target is unchanged. The following applies: at 1 µM.
The target of assay [12] is T3, Sphingosine kinase 2 (Homo sapiens) (UniProt Q9NRA0).
T3 sequence (whole entry): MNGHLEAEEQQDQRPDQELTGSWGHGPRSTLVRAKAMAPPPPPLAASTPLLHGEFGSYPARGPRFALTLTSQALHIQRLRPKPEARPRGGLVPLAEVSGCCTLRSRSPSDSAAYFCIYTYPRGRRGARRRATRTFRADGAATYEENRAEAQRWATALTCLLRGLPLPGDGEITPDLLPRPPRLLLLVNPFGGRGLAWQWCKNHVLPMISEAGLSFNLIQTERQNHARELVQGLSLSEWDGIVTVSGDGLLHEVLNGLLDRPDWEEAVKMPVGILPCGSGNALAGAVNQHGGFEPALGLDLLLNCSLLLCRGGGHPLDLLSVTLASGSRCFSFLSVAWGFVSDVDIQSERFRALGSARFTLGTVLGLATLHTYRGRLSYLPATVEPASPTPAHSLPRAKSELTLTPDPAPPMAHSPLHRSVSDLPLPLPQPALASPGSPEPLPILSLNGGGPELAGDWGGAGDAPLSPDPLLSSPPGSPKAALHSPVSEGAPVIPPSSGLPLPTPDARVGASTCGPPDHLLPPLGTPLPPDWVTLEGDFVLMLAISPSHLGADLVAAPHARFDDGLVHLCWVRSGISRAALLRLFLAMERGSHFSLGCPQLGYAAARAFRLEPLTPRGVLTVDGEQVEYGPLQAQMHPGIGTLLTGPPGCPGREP
Conditions: at 0.1 µM.

Assay [13] concerns the target T3, Sphingosine kinase 2 (Homo sapiens). The following applies: at 1 µM.
Assay [14] has as its target Casein kinase II subunit alpha (Homo sapiens) (UniProt P68400). Conditions: at 0.1 µM.
Assay [15] has the same target. Conditions: at 1 µM.
Assay [16] addresses T4, Inhibitor of nuclear factor kappa-B kinase subunit alpha (Homo sapiens) (UniProt O15111).
T4 sequence (whole entry): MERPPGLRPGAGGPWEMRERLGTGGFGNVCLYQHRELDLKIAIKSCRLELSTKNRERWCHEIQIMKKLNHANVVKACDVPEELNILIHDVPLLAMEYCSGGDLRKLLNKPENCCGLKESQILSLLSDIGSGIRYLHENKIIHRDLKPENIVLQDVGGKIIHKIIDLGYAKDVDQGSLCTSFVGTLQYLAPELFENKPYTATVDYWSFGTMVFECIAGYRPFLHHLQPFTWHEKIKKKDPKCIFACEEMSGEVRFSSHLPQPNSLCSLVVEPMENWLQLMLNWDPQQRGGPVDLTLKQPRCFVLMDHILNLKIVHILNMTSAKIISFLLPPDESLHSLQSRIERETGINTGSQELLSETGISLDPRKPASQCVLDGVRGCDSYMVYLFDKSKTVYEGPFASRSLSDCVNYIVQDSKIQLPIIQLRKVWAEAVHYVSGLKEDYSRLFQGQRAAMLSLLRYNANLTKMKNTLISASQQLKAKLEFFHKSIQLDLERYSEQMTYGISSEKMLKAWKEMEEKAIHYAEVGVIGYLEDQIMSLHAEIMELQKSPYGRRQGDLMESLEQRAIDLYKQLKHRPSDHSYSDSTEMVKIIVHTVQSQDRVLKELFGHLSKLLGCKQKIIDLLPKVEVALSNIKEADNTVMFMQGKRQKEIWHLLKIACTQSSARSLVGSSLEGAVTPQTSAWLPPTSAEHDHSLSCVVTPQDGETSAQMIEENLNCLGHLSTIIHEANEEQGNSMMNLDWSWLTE
Conditions: at 0.1 µM.

Assay [17] deals with T4, Inhibitor of nuclear factor kappa-B kinase subunit alpha (Homo sapiens). Conditions: at 1 µM.
The target of assay [18] is T5, Inhibitor of nuclear factor kappa-B kinase subunit beta (Homo sapiens) (UniProt O14920).
T5 sequence (whole entry): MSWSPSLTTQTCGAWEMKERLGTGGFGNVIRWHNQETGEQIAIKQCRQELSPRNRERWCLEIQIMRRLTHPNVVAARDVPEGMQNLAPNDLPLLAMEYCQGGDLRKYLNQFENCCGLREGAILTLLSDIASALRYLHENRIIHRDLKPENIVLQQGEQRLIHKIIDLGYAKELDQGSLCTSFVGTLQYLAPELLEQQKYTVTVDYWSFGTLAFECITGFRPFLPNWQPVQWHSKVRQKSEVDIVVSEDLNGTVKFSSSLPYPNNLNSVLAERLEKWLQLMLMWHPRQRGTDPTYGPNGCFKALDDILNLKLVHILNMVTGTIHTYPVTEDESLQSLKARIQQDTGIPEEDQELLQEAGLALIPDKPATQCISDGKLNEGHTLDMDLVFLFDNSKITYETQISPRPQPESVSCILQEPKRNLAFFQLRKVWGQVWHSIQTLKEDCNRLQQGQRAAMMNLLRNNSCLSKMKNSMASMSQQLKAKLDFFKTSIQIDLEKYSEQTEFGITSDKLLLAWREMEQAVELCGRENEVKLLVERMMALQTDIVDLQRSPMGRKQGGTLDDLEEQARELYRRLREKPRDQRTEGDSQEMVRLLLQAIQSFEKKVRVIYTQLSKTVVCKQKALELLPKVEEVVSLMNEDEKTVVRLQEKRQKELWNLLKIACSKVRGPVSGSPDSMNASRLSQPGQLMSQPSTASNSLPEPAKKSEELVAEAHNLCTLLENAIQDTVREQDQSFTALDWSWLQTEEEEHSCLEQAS
The following applies: at 0.1 µM.

Assay [19] concerns the target T5, Inhibitor of nuclear factor kappa-B kinase subunit beta (Homo sapiens). Conditions: at 1 µM.
The target of assay [20] is T6, Inhibitor of nuclear factor kappa-B kinase subunit epsilon (Homo sapiens) (UniProt Q14164).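 Also: mean inhibition of IKKε reported, from the GSK PKIS dataset.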
T6 sequence (whole entry): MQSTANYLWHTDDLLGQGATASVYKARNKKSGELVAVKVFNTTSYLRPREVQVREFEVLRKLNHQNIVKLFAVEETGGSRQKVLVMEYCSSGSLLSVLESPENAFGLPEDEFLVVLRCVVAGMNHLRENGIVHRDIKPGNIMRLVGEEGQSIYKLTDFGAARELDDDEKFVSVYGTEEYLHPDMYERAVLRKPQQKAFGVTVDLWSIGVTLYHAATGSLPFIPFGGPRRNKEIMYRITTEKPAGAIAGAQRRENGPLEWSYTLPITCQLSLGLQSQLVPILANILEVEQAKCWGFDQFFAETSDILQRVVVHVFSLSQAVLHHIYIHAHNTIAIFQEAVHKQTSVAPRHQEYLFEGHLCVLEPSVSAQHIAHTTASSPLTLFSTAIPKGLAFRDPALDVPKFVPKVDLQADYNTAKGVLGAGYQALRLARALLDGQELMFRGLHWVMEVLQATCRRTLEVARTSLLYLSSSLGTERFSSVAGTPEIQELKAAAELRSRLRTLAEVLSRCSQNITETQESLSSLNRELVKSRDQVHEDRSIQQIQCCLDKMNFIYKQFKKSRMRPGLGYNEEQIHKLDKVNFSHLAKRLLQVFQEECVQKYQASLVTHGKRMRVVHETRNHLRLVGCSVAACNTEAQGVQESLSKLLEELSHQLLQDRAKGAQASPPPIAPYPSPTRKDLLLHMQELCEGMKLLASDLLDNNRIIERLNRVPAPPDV
The following applies: at 0.1 µM.

Structures are written as SMILES.

Sequence of Casein kinase II subunit alpha (Homo sapiens) (P68400 whole entry, looked up): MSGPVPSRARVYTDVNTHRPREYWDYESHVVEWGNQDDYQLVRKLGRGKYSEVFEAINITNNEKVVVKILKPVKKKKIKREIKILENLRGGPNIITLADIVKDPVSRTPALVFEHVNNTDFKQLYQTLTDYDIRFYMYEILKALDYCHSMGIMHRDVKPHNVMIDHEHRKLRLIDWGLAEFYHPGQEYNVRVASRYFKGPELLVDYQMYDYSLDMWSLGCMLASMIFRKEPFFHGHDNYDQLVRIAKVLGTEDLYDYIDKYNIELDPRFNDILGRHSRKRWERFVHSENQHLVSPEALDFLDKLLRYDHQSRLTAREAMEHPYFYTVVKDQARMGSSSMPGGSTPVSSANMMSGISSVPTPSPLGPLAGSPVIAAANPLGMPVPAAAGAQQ
Sequence of Phosphatidylinositol 4-kinase beta (Homo sapiens) (Q9UBF8 2-816 limits assumed): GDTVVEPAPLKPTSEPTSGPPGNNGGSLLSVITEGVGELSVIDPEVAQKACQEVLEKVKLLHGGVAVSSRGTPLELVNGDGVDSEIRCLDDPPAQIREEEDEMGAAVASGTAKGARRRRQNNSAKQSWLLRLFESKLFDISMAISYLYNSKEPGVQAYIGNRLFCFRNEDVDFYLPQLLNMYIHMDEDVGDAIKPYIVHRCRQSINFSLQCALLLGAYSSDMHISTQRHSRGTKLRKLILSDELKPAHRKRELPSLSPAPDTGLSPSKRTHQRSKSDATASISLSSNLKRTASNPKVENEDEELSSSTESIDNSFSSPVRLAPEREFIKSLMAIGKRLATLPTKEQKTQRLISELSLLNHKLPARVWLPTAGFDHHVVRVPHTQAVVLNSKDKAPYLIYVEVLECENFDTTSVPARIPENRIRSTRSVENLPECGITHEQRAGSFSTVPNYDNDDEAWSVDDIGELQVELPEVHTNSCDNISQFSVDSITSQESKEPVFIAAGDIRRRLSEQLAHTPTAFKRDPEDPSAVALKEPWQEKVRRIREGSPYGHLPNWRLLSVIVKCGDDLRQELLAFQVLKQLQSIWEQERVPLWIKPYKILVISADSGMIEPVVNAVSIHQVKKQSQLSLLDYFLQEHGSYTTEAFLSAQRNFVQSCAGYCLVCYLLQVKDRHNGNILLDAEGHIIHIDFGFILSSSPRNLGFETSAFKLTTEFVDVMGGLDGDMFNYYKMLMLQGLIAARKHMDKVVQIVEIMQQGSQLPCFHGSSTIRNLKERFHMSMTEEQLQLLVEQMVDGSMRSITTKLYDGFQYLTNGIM

`CCn1c(-c2nonc2N)nc2cncc(C(=O)NCCNC)c21`: the inhibition in assay [1] is 4.44%; in assay [2], -1.97%; in [3], -2.66%; in assay [4], 4.3%; in [5], 2.53%; in [6] it was 0.31%. Besides, the inhibition is 1.82% in assay [7]; 1.26% in [8]; 0.69% in [9]; 0.59% in assay [10]; -1.79% in assay [11]; -0.3% in assay [12]. For the same compound, the inhibition in assay [13] worked out at 8.93%; in [14], 4.41%; in assay [15] it was 2.99%; in assay [16], 8.82%; in [17], 14.1%; in assay [18], 6.55%. For the same compound, the inhibition in [19] came out at 7.92%; in assay [20] it was 7.73%.

`OCCCNc1nccc(-c2c(-c3ccc(F)cc3)nn3cc(C(F)(F)F)ccc23)n1`: the inhibition in [1] is 2.13%; in [2], -1.12%; in [3] it was -3.43%; in assay [4], 2.12%; in assay [5], 2.75%; in [6], 4.76%. Also, the inhibition was 4.87% in assay [7]; 4.2% in assay [8]; -3.41% in assay [9]; -0.34% in [10]; -0.86% in assay [11]; 1.62% in assay [12]. In addition, the inhibition was -1.3% in assay [13]; 1.23% in assay [14]; 6.41% in assay [15]; -2.66% in assay [16]; 1.51% in assay [17]; 1.75% in assay [18]. For the same compound, the inhibition was -0.39% in [19] and 0.9% in [20].

Consider `NS(=O)(=O)c1cccc(N/C=C2\C(=O)Nc3ccccc32)c1`, for which the inhibition in [1] was 2.84%; in assay [2] it was -2.16%; in assay [3], -4.31%; in assay [4] it was 4.33%; in [5], 7.3%; in [6] it was 4.26%. Besides, the inhibition in [7] was 7.6%; in assay [8], -1.97%; in assay [9] it was 2.07%; in [10], 7.2%; in assay [11], -0.2%; in assay [12] it was 0.81%. In addition, the inhibition in assay [13] was 0.83%; in [14] it was 2.24%; in [15] it was 3.93%; in assay [16] it was 4.81%; in assay [17], 3.57%; in assay [18], 6.37%. Besides, the results for the inhibition in assay [19] and in assay [20] were 4.39% and 6.35%, respectively.

`CCN1CCC(C(=O)Nc2n[nH]c3nnc(-c4cccc(F)c4F)cc23)CC1`: the inhibition in assay [1] is -1.22%; in [2] it was -1.43%; in assay [3] it was 0.92%; in assay [4], -1.4%; in assay [5], -2.49%; in [6], -3.18%. For the same compound, the inhibition is -0.47% in assay [7]; 0.1% in assay [8]; -1.04% in assay [9]; 0.46% in [10]; 4.91% in [11]; -2.69% in assay [12]. In addition, the inhibition in [13] was -1.5%; in assay [14], 5.2%; in assay [15], -0.24%; in [16], -3.04%; in [17] it was 3.59%; in assay [18], -4.76%. For the same compound, the inhibition in [19] was -2.63%; in assay [20] it was -2.1%.

What is called inhibition is the change of the read-out against control, counted positive when it falls.
